Experimental data as given in PubChem BioAssay (EPA / NIEHS).
Records with an inconclusive call do not appear. Calls of active or inactive are those of the source. The calls were made as follows, unless noted: active = hit-call score of the fitted dose curve at least 0.9, where 1 is the maximum; inactive = score below 0.9.

Experiments:
[1] = read-out: Monokine induced gamma interferon (MIG), CXCL9 (gene 4283); assay: BSK_SAg_MIG: BioMAP Diversity Plus: SAg Assay for Monokine induced gamma interferon (MIG) Biomarker Activity (AID 2283092); conditions: primary human HUVEC with PBMC; actives raise or lower the signal
In short: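 HUVEC plus human PBMC co-culture, chemicals dosed and MIG (CXCL9) quantified by ELISA at 24 h. Bidirectional curve fitting against DMSO as negative control and baseline, so both gain and loss of signal count as activity.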

[2] = BSK_SAg_PBMCCytotoxicity: PBMC Cytotoxicity Assessment in the BioMAP Diversity Plus: SAg Assay (AID 2283093); conditions: primary human HUVEC with PBMC;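 also: PBMC viability measured as Alamar Blue reduction fluorescence at 546/580 nm; fitted both ways against DMSO so a hit may be loss or gain of signal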;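 as to AC50: PBMC superantigen activated with SEB plus TSST-1 one hour after compound addition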
In short: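 Alamar Blue reduction (6 h, 546/580 nm) reports PBMC cytotoxicity after 90 h superantigen activation (SEB, TSST-1; 20 ng/mL final each) with 1 h compound pre-treatment. Gain or loss of signal fitted versus DMSO.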

[3] = read-out: Interleukin-8 (IL8), CXCL8 (gene 3576); assay: BSK_SAg_IL8: BioMAP Diversity Plus: SAg Assay for Interleukin-8 (IL8) Biomarker Activity (AID 2283094); conditions: primary human HUVEC with PBMC; actives raise or lower the signal
In short: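 Chemicals were dosed onto a human endothelial–PBMC co-culture, and IL-8 was quantified by ELISA after 24 h. Both increases and decreases were fitted relative to DMSO.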

[4] = BSK_SAg_Proliferation: Cell Proliferation Assessment in the BioMAP Diversity Plus: SAg Assay (AID 2283095); conditions: primary human HUVEC with PBMC;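 also: relative cell number as total protein by SRB absorbance in sub-confluent culture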
In short: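 Absorbance of sulforhodamine B at 560 nm reports total protein in a human vascular endothelial/PBMC co-culture after 96 h chemical exposure. Gain or loss of signal is fitted in both directions against DMSO.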

[5] = BSK_SAg_SRB: Viability Assessment in the BioMAP Diversity Plus: SAg Assay (AID 2283096); conditions: primary human HUVEC with PBMC;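 also: cells read one day after compound addition; hits may be either gain or loss of signal compared with DMSO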
In short: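 This overt-cytotoxicity endpoint quantifies protein in human endothelial/PBMC co-cultures at 24 h using SRB absorbance (560 nm) after trichloroacetic acid fixation. Values reflect signal change from the DMSO negative control, fitted bidirectionally.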

[6] = molecular target: human CYP2A6, CYP2A6 (gene 1548) (UniProt P11509); assay: NVS_ADME_hCYP2A6: NovaScreen (NVS) CYP450-related Enzyme Activity (ADME) Assay for human CYP2A6 (AID 2283099; active = hit-call score of the fitted dose curve at least 0.9, where 1 is the maximum)
In short: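 Recombinant human CYP2A6 from insect cells was incubated with chemical for 0.5 h and activity read by fluorescence. Single-concentration duplicates at 10 uM preceded concentration-response testing to 20 uM, with activity referenced to acetonitrile.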

[7] = molecular target: human CYP2B6, CYP2B6 (gene 1555) (UniProt P20813); assay: NVS_ADME_hCYP2B6: NovaScreen (NVS) CYP450-related Enzyme Activity (ADME) Assay for human CYP2B6 (AID 2283101; active = hit-call score of the fitted dose curve at least 0.9, where 1 is the maximum)
In short: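 Recombinant human CYP2B6 with fluorogenic substrate, read by fluorescence intensity 1 h after dosing. Primary screen in duplicate at 10 uM, actives followed in concentration series; signal loss relative to acetonitrile control.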

[8] = molecular target: human CYP2D6, CYP2D6 (gene 1565) (UniProt P10635); assay: NVS_ADME_hCYP2D6: NovaScreen (NVS) CYP450-related Enzyme Activity (ADME) Assay for human CYP2D6 (AID 2283107; active = hit-call score of the fitted dose curve at least 0.9, where 1 is the maximum)
In short: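 Compounds were first tested in duplicate at 10 uM against recombinant enzyme produced in insect cells, with substrate turnover measured by fluorescence after 1 hour. Decreased signal, referenced to acetonitrile vehicle, was taken as reduced enzyme activity. Active chemicals went on to concentration-response testing.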

[9] = molecular target: Cytochrome P450 2C19 (Homo sapiens) (UniProt P33261); assay: NVS_ADME_hCYP2C19: NovaScreen (NVS) CYP450-related Enzyme Activity (ADME) Assay for human CYP2C19 (AID 2283113; active = hit-call score of the fitted dose curve at least 0.9, where 1 is the maximum;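 as to AC50: potency for inhibition seen as loss of fluorescent signal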)
In short: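 Chemicals first screened in duplicate at 10 uM against recombinant human enzyme produced in insect cells; confirmed actives then run as concentration series. Fluorogenic substrate turnover read by fluorescence after 1 h, normalised to acetonitrile.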

[10] = molecular target: Cytochrome P450 3A4 (Homo sapiens) (UniProt P08684); assay: NVS_ADME_hCYP3A4: NovaScreen (NVS) CYP450-related Enzyme Activity (ADME) Assay for human CYP3A4 (AID 2283110; active = hit-call score of the fitted dose curve at least 0.9, where 1 is the maximum)
In short: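 Activity is derived from decreased fluorescence intensity relative to acetonitrile, measured 0.33 hour after dosing insect-cell-expressed CYP3A4 in a cell-free format. Screening used 10 uM in duplicate before concentration-response follow-up.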

[11] = molecular target: human Caspase 5 (CASP5), CASP5 (gene 838) (UniProt P51878); assay: NVS_ENZ_hCASP5: NovaScreen (NVS) Enzymatic Assay for human Caspase 5 (CASP5) (AID 2283137; active = hit-call score of the fitted dose curve at least 0.9, where 1 is the maximum)
In short: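 Chemicals were first tested in duplicate at 25 uM against recombinant caspase 5 from E. coli. Activity was read by fluorescence intensity 2 hours after dosing. Those passing a preset inhibition threshold were retested in singleton concentration-response up to 50 uM.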

[12] = molecular target: human Beta-secretase (BACE), BACE1 (gene 23621) (UniProt P56817); assay: NVS_ENZ_hBACE: NovaScreen (NVS) Enzymatic Assay for human Beta-secretase (BACE) (AID 2283140; active = hit-call score of the fitted dose curve at least 0.9, where 1 is the maximum;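 also: hits are inhibitors that reduce fluorescent substrate signal versus DMSO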)
In short: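 Fluorescence intensity read-out of protease activity defines this endpoint; signal loss relative to DMSO baseline marks inhibition. Recombinant enzyme from SF9 cells, cell-free format, 1 h exposure. Single-concentration duplicate screen (25 uM) precedes concentration-series follow-up.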

[13] = molecular target: human CYP2C9, CYP2C9 (gene 1559) (UniProt P11712); assay: NVS_ADME_hCYP2C9: NovaScreen (NVS) CYP450-related Enzyme Activity (ADME) Assay for human CYP2C9 (AID 2283108; active = hit-call score of the fitted dose curve at least 0.9, where 1 is the maximum)
In short: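 Cell-free assay of recombinant human CYP2C9 produced in Sf9 cells, with enzyme activity read by fluorescence intensity 0.75 h after compound addition. Loss of signal versus an acetonitrile negative control indicates inhibition. Primary screen used 10 uM in duplicate; actives were retested in concentration series.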

Chain of Cytochrome P450 3A4 (Homo sapiens) (P08684 whole entry, looked up): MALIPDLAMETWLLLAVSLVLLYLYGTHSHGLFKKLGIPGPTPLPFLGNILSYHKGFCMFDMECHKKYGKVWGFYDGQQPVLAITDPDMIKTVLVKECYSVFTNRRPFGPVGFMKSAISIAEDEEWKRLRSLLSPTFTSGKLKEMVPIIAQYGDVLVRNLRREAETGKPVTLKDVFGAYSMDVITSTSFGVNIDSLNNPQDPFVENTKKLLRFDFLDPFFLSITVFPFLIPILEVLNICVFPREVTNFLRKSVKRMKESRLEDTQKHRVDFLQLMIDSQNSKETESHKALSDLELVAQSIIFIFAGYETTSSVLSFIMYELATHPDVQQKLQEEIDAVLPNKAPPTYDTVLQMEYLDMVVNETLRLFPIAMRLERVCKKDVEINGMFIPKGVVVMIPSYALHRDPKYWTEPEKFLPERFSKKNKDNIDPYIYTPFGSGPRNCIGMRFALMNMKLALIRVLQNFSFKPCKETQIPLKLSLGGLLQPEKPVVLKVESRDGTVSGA
Chain of human CYP2C9, CYP2C9 (gene 1559) (P11712 whole entry, looked up): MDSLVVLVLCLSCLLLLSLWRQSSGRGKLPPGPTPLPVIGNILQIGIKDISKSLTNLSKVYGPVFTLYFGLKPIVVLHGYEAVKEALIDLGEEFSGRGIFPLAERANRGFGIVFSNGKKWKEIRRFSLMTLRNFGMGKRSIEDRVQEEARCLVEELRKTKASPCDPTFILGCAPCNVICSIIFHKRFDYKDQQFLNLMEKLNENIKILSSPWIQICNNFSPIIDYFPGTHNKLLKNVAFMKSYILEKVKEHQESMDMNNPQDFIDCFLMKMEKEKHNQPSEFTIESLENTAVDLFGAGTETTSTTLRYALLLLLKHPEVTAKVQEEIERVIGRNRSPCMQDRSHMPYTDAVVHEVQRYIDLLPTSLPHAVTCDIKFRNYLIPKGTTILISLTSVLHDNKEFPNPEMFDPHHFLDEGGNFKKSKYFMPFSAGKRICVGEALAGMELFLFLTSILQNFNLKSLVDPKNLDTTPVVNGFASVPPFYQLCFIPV
Chain of human CYP2D6, CYP2D6 (gene 1565) (P10635 whole entry, looked up): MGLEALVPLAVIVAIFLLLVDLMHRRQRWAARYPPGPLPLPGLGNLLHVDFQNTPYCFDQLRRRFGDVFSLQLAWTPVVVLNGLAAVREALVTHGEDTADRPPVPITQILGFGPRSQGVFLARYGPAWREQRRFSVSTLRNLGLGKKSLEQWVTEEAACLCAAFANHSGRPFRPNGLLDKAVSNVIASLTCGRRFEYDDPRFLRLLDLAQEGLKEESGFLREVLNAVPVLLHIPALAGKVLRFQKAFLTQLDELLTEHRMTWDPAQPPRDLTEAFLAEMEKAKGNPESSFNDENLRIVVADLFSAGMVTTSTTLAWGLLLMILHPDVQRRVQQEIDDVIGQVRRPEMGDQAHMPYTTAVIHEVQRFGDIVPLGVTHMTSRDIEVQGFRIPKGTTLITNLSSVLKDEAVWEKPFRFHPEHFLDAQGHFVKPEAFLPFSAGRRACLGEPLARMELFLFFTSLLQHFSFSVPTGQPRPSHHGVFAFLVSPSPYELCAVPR
Chain of human Beta-secretase (BACE), BACE1 (gene 23621) (P56817 whole entry, looked up): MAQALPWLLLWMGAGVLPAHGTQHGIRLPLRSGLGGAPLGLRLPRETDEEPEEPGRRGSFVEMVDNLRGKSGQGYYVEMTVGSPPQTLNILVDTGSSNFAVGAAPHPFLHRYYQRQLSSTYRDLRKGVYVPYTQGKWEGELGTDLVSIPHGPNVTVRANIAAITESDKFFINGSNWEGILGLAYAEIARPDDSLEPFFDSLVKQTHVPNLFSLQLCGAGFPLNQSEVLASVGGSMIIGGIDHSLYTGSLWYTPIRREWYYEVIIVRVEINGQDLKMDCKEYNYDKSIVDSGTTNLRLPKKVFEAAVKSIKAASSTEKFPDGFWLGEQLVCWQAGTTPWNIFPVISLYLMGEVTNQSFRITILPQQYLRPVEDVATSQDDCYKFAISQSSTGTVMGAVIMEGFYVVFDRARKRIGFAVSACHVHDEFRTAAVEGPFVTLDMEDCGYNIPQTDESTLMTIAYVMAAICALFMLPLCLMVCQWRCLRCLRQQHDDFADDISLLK
Chain of human Caspase 5 (CASP5), CASP5 (gene 838) (P51878 whole entry, looked up): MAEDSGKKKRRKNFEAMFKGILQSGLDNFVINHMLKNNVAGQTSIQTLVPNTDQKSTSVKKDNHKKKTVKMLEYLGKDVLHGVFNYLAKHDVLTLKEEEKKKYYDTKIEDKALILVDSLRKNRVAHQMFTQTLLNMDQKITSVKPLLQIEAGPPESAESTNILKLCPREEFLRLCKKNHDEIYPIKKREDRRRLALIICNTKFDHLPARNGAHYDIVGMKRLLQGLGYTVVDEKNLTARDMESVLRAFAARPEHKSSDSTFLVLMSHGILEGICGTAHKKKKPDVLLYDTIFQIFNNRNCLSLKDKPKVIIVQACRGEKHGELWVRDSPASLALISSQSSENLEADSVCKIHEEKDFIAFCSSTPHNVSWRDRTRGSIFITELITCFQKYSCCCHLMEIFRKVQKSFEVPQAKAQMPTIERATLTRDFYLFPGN
Chain of human CYP2B6, CYP2B6 (gene 1555) (P20813 whole entry, looked up): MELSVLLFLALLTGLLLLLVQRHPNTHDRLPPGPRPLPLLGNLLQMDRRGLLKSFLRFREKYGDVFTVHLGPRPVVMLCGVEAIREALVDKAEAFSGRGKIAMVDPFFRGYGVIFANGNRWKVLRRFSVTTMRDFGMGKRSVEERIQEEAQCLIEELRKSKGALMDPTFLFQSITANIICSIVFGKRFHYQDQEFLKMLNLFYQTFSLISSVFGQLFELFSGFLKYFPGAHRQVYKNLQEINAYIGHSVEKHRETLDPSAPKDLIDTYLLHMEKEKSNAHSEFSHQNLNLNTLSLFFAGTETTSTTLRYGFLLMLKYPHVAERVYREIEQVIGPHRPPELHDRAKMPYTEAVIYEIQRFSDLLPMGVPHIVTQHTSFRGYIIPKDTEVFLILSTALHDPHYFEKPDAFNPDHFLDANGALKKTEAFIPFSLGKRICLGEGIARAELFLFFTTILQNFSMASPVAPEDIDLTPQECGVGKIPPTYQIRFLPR
Chain of human CYP2A6, CYP2A6 (gene 1548) (P11509 whole entry, looked up): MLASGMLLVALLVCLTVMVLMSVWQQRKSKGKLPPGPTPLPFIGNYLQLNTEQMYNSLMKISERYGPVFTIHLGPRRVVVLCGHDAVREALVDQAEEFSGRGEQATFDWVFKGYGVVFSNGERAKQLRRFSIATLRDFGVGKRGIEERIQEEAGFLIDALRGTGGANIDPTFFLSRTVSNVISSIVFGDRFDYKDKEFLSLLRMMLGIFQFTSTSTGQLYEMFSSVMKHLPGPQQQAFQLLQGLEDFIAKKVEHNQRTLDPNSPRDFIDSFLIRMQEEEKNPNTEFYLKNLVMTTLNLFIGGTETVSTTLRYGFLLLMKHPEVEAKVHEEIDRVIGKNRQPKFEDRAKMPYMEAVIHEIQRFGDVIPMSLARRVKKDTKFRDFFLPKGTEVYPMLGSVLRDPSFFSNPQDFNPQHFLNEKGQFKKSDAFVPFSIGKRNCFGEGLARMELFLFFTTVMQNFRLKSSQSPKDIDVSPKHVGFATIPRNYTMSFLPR

In the case of O=[N+]([O-])c1ccc(O)cc1, the outcome [1] is reported as “inactive”, the outcome [2] is reported as “inactive” and the outcome [3] is reported as “inactive”. The outcome [4] was “inactive”, the outcome [5] was “inactive” and the outcome [6] was “inactive”. The outcome [7] was “inactive”, the outcome [8] was “inactive” and the outcome [9] was “inactive”.
For Cc1oc(-c2ccccc2)nc1CCOc1ccc(C[C@H](Nc2ccccc2C(=O)c2ccccc2)C(=O)O)cc1, the AC50 [1] was 38.9 µM (active), the AC50 [2] was 28.9 µM (active) and the AC50 [3] was 15.8 µM (active). The AC50 [4] was 19.3 µM (active), the AC50 [5] was 18.8 µM (active) and the outcome [10] was “inactive”. The outcome [9] was “inactive”, the AC50 [11] was 8.25 µM (active) and the AC50 [12] was 1.17 µM (active).
For Cc1cc(C)c(O)c(C)c1, the outcome [1] was “inactive”, the outcome [2] was “inactive” and the outcome [3] was “inactive”. The outcome [4] was “inactive”, the outcome [5] was “inactive” and the outcome [9] was “inactive”.
For CC[C@H](C)[C@@H](C(=O)O)n1sc2ccccc2c1=O, the outcome [1] was “inactive”, the outcome [2] was “inactive” and the outcome [3] was “inactive”. The outcome [4] was “inactive”, the outcome [5] was “inactive” and the AC50 [9] was 13.4 µM (active).
With CC#C[C@]1(O)CC[C@H]2[C@@H]3CCC4=CC(=O)CCC4=C3[C@@H](c3ccc(N(C)C)cc3)C[C@@]21C the AC50 [1] was 35.5 µM (active), the outcome [2] was “inactive” and the outcome [3] was “inactive”. For the same compound, the AC50 [4] was 36.2 µM (active), the AC50 [5] was 31.7 µM (active) and the AC50 [13] was 4.12 µM (active). For the same compound, the AC50 [9] was 3.91 µM (active).
In the case of CCCCC(CC)COC(=O)CCCCC(=O)OCc1ccccc1 (configuration not stated), the outcome [1] is reported as “inactive”, the outcome [2] is reported as “inactive” and the outcome [3] is reported as “inactive”. The outcome [4] was “inactive”, the outcome [5] was “inactive” and the AC50 [9] was 13.2 µM (active).
In the case of NC(=O)N1C(=O)C(C(=O)c2cc(Cl)cs2)c2cc(F)c(Cl)cc21 (configuration not stated), the outcome [1] is reported as “inactive”, the outcome [2] is reported as “inactive” and the outcome [3] is reported as “inactive”. The AC50 [4] was 12.4 µM (active), the AC50 [5] was 20 µM (active) and the AC50 [13] was 15.7 µM (active). For the same compound, the outcome [10] was “inactive”, the outcome [9] was “inactive” and the outcome [11] was “inactive”. For the same compound, the AC50 [12] was 0.139 µM (active).
With C#C[C@]1(O)CC[C@H]2[C@@H]3CCC4=CC(=O)CC[C@@H]4[C@H]3CC[C@@]21C the outcome [1] was “inactive”, the outcome [2] was “inactive” and the outcome [3] was “inactive”. The outcome [4] was “inactive”, the AC50 [5] was 7.46 µM (active) and the AC50 [9] was 3.13 µM (active).
With NC(=O)N(O)[C@@H]1C=C[C@H](Oc2cccc(Oc3ccc(F)cc3)c2)C1 the outcome [1] was “inactive”, the outcome [2] was “inactive” and the outcome [3] was “inactive”. For the same compound, the AC50 [4] was 20 µM (active), the outcome [5] was “inactive” and the AC50 [8] was 1.16 µM (active). The AC50 [10] was 4.62 µM (active) and the AC50 [9] was 0.644 µM (active).
